For 14 molecules, growth results are on record in PubChem BioAssay (NCI).

The panel holds about 83,000 compounds, 20% with a hit somewhere; the sample as a whole holds those more often.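 Activity criterion: percent growth below 10, measured after cells in 96-well plates were exposed to a single compound concentration for 48 hours.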 Values without a mark were called inactive. The source made the active and inactive calls.

Among the test systems are DU-145 prostate; K-562 leukemia; MALME-3M melanoma; MDA-MB-231 breast; RXF 393 renal; SF-268 CNS; SF-295 CNS; SF-539 CNS; UACC-257 melanoma; M14 melanoma.
Holding throughout (assay): NCI-60 one-dose screen, 48 h (100 = growth as untreated, 0 = no growth, -100 = all killed)
Settings in all cases: 10 µM unless noted

For `O=c1ccn(C2CC=C(CO)O2)c(=O)[nH]1` (centres undefined), the growth is 108% in the test with DU-145 prostate; 92.8% in the test with K-562 leukemia; 80.9% with MALME-3M melanoma; 104% in the test with MDA-MB-231 breast; 8.91% (active) with RXF 393 renal; 109% with SF-268 CNS. Also, the growth was 92.9% in the test on SF-295 CNS, 99.8% with SF-539 CNS, 78.3% in the test on UACC-257 melanoma and 81.4% with M14 melanoma.

With `Cc1ccc(-c2c3c(N)nc(-c4ccncc4)nc3nc3c2c(C)nn3-c2ccccc2)cc1`, the growth with DU-145 prostate was 32.6%; in the test with K-562 leukemia it was 28.9%; with MALME-3M melanoma, -2.14% (active); in the test with MDA-MB-231 breast, 21.4%; in the test with RXF 393 renal, 45.6%; with SF-268 CNS, 37.8%. Also, the growth in the test with SF-295 CNS was 95%; in the test on SF-539 CNS, 11.3%; in the test with M14 melanoma it was 44.3%.

Turning to `CC[C@H]1CN2CCc3cc(OC)c(OC)cc3C2C[C@@H]1CC1NCCc2cc(OC)c(OC)cc21` (some centres undefined), the growth with DU-145 prostate was -31.6% (active); in the test with K-562 leukemia, -6.17% (active); with MALME-3M melanoma it was -58.1% (active); in the test with MDA-MB-231 breast, -45.5% (active); in the test on RXF 393 renal, -42.9% (active); in the test with SF-268 CNS it was -25.6% (active). Further, the growth in the test with SF-295 CNS was -29.2% (active); in the test on SF-539 CNS it was -59.7% (active); in the test with UACC-257 melanoma, -27.8% (active); with M14 melanoma, -82.9% (active).

As to `C/C(=C\CCc1ccoc1)CC/C=C(\C)CCCC1COC(=O)C1` (centres undefined), the growth is 105% with DU-145 prostate; 98.4% in the test with K-562 leukemia; 89.5% in the test with MALME-3M melanoma; 92.6% in the test with MDA-MB-231 breast; 99.1% with RXF 393 renal; 107% in the test on SF-268 CNS. The growth in the test with SF-295 CNS is 99%; with SF-539 CNS, 93.4%; in the test with UACC-257 melanoma, 101%; in the test with M14 melanoma, 104%.

Take `COc1cc(/C=C/C(=O)CC(=O)/C=C/c2ccc(OC(=O)C3C4CC5CC(C4)CC3C5)c(OC)c2)ccc1OC(=O)C1C2CC3CC(C2)CC1C3` (centres undefined): the growth in the test on DU-145 prostate is 120%; in the test with K-562 leukemia, 95.1%; with MALME-3M melanoma, 78.4%; with MDA-MB-231 breast it was 116%; in the test on RXF 393 renal, 110%; in the test with SF-268 CNS, 104%. Moreover, the growth in the test on SF-295 CNS is 98.9%; in the test with SF-539 CNS, 108%; in the test with UACC-257 melanoma, 102%; in the test with M14 melanoma, 105%.

For `O=[N+]([O-])c1ccc(NS(=O)(=O)c2ccc(Cl)c(Cl)c2)cc1`, the growth with DU-145 prostate is 94%; with K-562 leukemia, 66.3%; in the test with MALME-3M melanoma it was 88%; in the test on MDA-MB-231 breast, 76%; with RXF 393 renal, 93.2%; in the test with SF-268 CNS, 97%. Moreover, the values for the growth in the test on SF-295 CNS, with SF-539 CNS and in the test with M14 melanoma were 50.3%, 82.6% and 79%, respectively.

For `CC(C)Sc1nc(Cl)c(C#N)c(-c2ccc(F)cc2)n1`, the growth was 113% in the test on DU-145 prostate; 16.2% in the test with K-562 leukemia; 100% in the test with MALME-3M melanoma; 111% in the test on MDA-MB-231 breast; 116% in the test on RXF 393 renal; 106% in the test with SF-268 CNS. Moreover, the growth in the test with SF-295 CNS is 108%; with SF-539 CNS, 96.5%; in the test on UACC-257 melanoma it was 118%; in the test on M14 melanoma, 94.5%.

Consider `COC(=O)C1=CCC(n2cnc3c(N)ncnc32)O1` (centres undefined), for which the growth was 113% in the test on DU-145 prostate; 91.8% in the test with K-562 leukemia; 108% in the test on MALME-3M melanoma; 98.5% in the test with MDA-MB-231 breast; -7.73% (active) in the test on RXF 393 renal; 121% in the test on SF-268 CNS. Moreover, the growth was 113% in the test with SF-295 CNS, 98% in the test on SF-539 CNS, 105% with UACC-257 melanoma and 105% with M14 melanoma.

Consider `COc1cc(/C=N/OC(=O)Nc2ccccc2)cc(OC)c1OC`, for which the growth in the test on DU-145 prostate was 115%; in the test with K-562 leukemia, 107%; with MALME-3M melanoma it was 97.9%; with MDA-MB-231 breast, 92.6%; in the test on RXF 393 renal, 121%; in the test on SF-268 CNS, 107%. Further, the growth in the test on SF-295 CNS was 129%; in the test with SF-539 CNS it was 100%; in the test on UACC-257 melanoma it was 105%; with M14 melanoma, 107%.

`COc1cc(/C=C\C(C)=N\Nc2ccccc2)ccc1O`: the growth in the test on DU-145 prostate is 102%; in the test with K-562 leukemia it was 56.1%; in the test on MALME-3M melanoma, 127%; with MDA-MB-231 breast it was 76.8%; in the test on RXF 393 renal it was 108%; in the test on SF-268 CNS, 76.4%. Moreover, the growth with SF-295 CNS is 85.5%; in the test on SF-539 CNS, 88.1%; in the test on UACC-257 melanoma, 79.2%; in the test with M14 melanoma, 97.5%.

As for `CCOC(=O)Nc1cc(-c2ccc(C)c(NS(C)(=O)=O)c2)nn2c(C)nnc12`, the growth in the test with DU-145 prostate is 43.9%; in the test on K-562 leukemia, 16.7%; in the test with MALME-3M melanoma it was -25% (active); in the test on MDA-MB-231 breast it was 26.5%; in the test on RXF 393 renal, -8% (active); with SF-268 CNS, 41.6%. Further, the growth in the test on SF-295 CNS was -21.2% (active); in the test on SF-539 CNS it was 17.2%; in the test on M14 melanoma, 19%.

`O=[N+]([O-])c1ccc2[nH]cc(-c3c4ccccc4cc4[nH]c5ccc([N+](=O)[O-])cc5c34)c2c1`: the growth is 36.6% in the test on DU-145 prostate; 9.96% (active) in the test on K-562 leukemia; 26.5% in the test on MALME-3M melanoma; 45.6% in the test on MDA-MB-231 breast; -2.62% (active) with RXF 393 renal; 33.9% in the test on SF-268 CNS. Besides, the growth with SF-295 CNS is 22.5%; in the test with SF-539 CNS, 44%; in the test on M14 melanoma it was -3.7% (active).

On to `N=C1c2nc3n(c2C(=O)c2nc4n(c21)CCCCC4)CCCCC3`, for which the growth in the test on DU-145 prostate is 113%; in the test with K-562 leukemia it was 102%; in the test with MALME-3M melanoma it was 103%; with MDA-MB-231 breast, 117%; in the test on RXF 393 renal, 102%; in the test with SF-268 CNS it was 108%. The growth in the test on SF-295 CNS was 93.8%; with SF-539 CNS, 105%; with M14 melanoma, 108%.

Turning to `O=C1/C(=C/c2cccc(Cl)c2)CCc2ccccc21`, the growth is 106% with DU-145 prostate; 46.4% in the test with K-562 leukemia; 100% with MALME-3M melanoma; 98.9% in the test on MDA-MB-231 breast; 110% with RXF 393 renal; 99.4% with SF-268 CNS. For the same molecule, the growth is 85.5% in the test on SF-295 CNS, 103% in the test on SF-539 CNS and 103% in the test with M14 melanoma.
